Laboratory results as given in PubChem BioAssay AID662 (National Center for Advancing Translational Sciences (NCATS), 2007).
The whole screen tested about 71,000 compounds, of which about 1,800 (2.5%) were called active. Where a call stands in place of a potency, no number is given. Not shown: some 26% with an inconclusive outcome. The sample holds actives, similar compounds and a random draw of the others, so the mix is not that of the screen. A number with no mark means an inactive call. The call rests on the fitted dose curve; in most records, active means well fitted activation curve with a large enough effect in the signal ratio, with a control signal flat (not every such curve was filed as active); inconclusive means small, poorly fitted or top-dose-only effect, or effect the other way, or a change in a side signal; inactive means flat fitted curve, though single readings scatter; the % refers to the signal ratio.

experiment: Cell signaling CRE-BLA (Fsk stim); details: CHO CRE-bla reporter (cAMP response element driving beta-lactamase), forskolin EC10, beta-lactamase ratio; series mostly up to 38.2 µM
From the text: NIH Molecular Libraries Screening Centers Network [MLSCN]
NIH Chemical Genomics Center [NCGC]
Assay Provider: Marshall W. Nirenberg, U.S. National heart lung & blood institute
Memories persist for different lengths of time, from seconds or minutes to a lifetime. There are two kinds of memory: short-term memory (STM) and long-term memory (LTM). STM lasts for minutes to hours, which maybe mediated by modifications of molecules involved in synaptic functions. LTM lasts for days or longer, and may be due to the formation of new synapses or restructuring of existing synapses. LTM, but not STM, requires gene transcription and synthesis of proteins. CREB (cyclic-AMP Responsive Element Binding Protein) is one of the candidates plays an important role for enhancement of some types of LTM. CREB, a family of transcription factors, regulates the transcription of genes containing cAMP Responsive Elements (CRE). CRE is a nucleotide sequence often found in the promoter regions of genes that are binding sites for CREB.
Using a beta-lactamase reporter-gene under control of cAMP responsive element, a cell-based assay [CellSensor(TM) CRE-bla CHO developed by Invitrogen Corp.] was used to measure forskolin-induced signaling. Library compounds were measured for their ability to modulate positively or negatively the action of EC10 NKH 477, a water soluble forskolin, on reporter gene activity. Compounds were screened in a titration series in 1536-well format. Positive and negative modulators were identified based on the AC50 values derived from the screening data.
NCGC Assay Protocol Summary
2000 cells/5uL in Opti-MEM medium containing 0.5% dialyzed FBS, 0.1 mM NEAA, 1 mM sodium pyruvate and 10 mM HEPES was dispensed into 1536-well plates and cells were cultured at 37 degrees Celsius overnight. […] And then the plates were incubated at 37 degrees Celsius for 3 hours. 1 uL of CCF4-dye mixture was added to each well. After incubated at room temperature for 2 hours the plates were measured on an EnVision plate reader at Excitation 405nm, Emission1=460nm and Emission 2=530nm. The %Activity was determined from the ratio of 460nm/530nm.
Keywords: NIH Roadmap, MLSCN, MLSMR, qHTS, NCGC, CRE, beta-lactamase reporter-gene assay.
Potency means the concentration at half of the fitted maximal effect.

Q: For `C1CCC2OC2C1` (stereo unspecified), which Potency is on record?
A: inactive

Q: With `Cc1cc(C(=O)O)ccc1[N+](=O)[O-]` as the molecule, how does the Potency read?
A: inactive

Q: Which Potency does the source give for `Cc1cc(N(C)C)cc(C)[n+]1[O-]` here?
A: inactive

Q: With `CCC1(C)N(O)C(C)(C)C(c2ccc(OC)cc2)=[N+]1[O-]` (stereo unspecified) as the molecule, how does the Potency read?
A: inactive

Q: For `O=c1c(CCc2ccccc2)nc2cnc(N3CCNCC3)nc2n1Cc1cccs1`, which Potency is on record?
A: 12.6 µM (active)

Q: Which Potency does the source give for `O=C(NC1CCN(Cc2ccccc2)CC1)c1ccccc1F` here?
A: inactive

Q: Which activity change, negative = inhibition does the source give for `c1ccc2cc(OCCN3CCCC3)ccc2c1` here?
A: -1.69% [at 7.6 µM]

Q: For `CCc1nc(N2CCN(c3nc(C)cc(C)n3)CC2)c2oc3ccccc3c2n1`, which Potency is on record?
A: inactive

Q: Which Potency does the source give for `CCOc1cccc(NC(=O)CC#N)c1` here?
A: inactive

Q: With `N#Cc1c(NC(=O)CSc2nc3ccccc3c(=O)n2Cc2ccco2)sc2c1CCCC2` as the molecule, how does the Potency read?
A: inactive

Q: For `Cc1cnc(CNc2ncncc2-c2ccccc2Cl)cn1`, which Potency is on record?
A: inactive

Q: With `CCCCN(C)C(=O)c1ccc2c(c1)N(CC)C(=O)c1ccccc1S2(=O)=O` as the molecule, how does the Potency read?
A: inactive

Q: For `c1ccc(-c2oc3ncnc(N4CCOCC4)c3c2-c2ccccc2)cc1`, which Potency is on record?
A: inactive

Q: With `Cc1nc(N2CCCC2C(=O)O)c2oc3ccccc3c2n1` (stereo unspecified) as the molecule, how does the Potency read?
A: inactive

Q: With `COCCn1c(C)cc(C(=O)CSc2ncnc3sc4c(c23)CCC4)c1C` as the molecule, how does the Potency read?
A: inactive

Q: For `C[N+](C)(CCCCCC[N+](C)(C)CCCN1C(=O)c2cccc3cccc(c23)C1=O)CCCN1C(=O)c2cccc3cccc(c23)C1=O`, which Potency is on record?
A: inactive

Q: With `COc1ccccc1N1CCN(C[C@@H]2CN3C(=O)N(C)c4ccccc4C3=N2)CC1` as the molecule, how does the Potency read?
A: inactive

Q: For `CCNc1nc(NCC)nc(N(C)n2cnnc2)n1`, which Potency is on record?
A: inactive

Q: With `COc1ccc(OC)c(NC(=O)CSc2nc(N)c(-c3ccccc3)c(=O)[nH]2)c1` as the molecule, how does the Potency read?
A: 12.6 µM (active)

Q: Which Potency does the source give for `Cc1ccc(NC(=O)CSc2nnc(-c3cnccn3)n2Cc2ccco2)cc1C` here?
A: inactive

Q: With `c1ccc(CNc2ncncc2-c2cccnc2)cc1` as the molecule, how does the Potency read?
A: inactive

Q: With `O=c1c2[nH]c3ccc(Cl)cc3c2ncn1Cc1ccccn1` as the molecule, how does the Potency read?
A: 3.98 µM (active)

Q: For `CCc1c(C)nc2cc(-c3cccs3)[nH]n2c1=O`, which Potency is on record?
A: inactive

Q: Which Potency does the source give for `CCCC[C@@H]1C[C@H]1C(NC(=O)c1ccc(-c2ccccc2)cc1)c1ccc(-c2ccccc2)cc1` (stereo partly specified) here?
A: inactive

Q: With `CCCC(NC(=O)c1ccccc1)c1nc2ccccc2n1Cc1ccc(C(=O)OC)o1` (stereo unspecified) as the molecule, how does the Potency read?
A: inactive

Q: For `CCCc1nc2ccccc2c(C(=O)OCc2nnc(-c3cc(OC)c(OC)c(OC)c3)o2)c1CC`, which Potency is on record?
A: 0.501 µM (active)

Q: For `CC(=O)c1cccc(NC(=O)c2ccncc2)c1`, which Potency is on record?
A: inactive

Q: For `Cc1cccc(C(=O)O)c1[N+](=O)[O-]`, which Potency is on record?
A: inactive

Q: For `Cc1nc2nc(SCC(=O)NCc3ccco3)nn2c(C)c1Cc1ccccc1`, which Potency is on record?
A: inactive

Q: Which Potency does the source give for `Cn1c(NC(=O)c2ccc3c(c2)OCO3)cc(=O)n(C)c1=O` here?
A: inactive

Q: Which Potency does the source give for `COc1ccc(-c2noc(-c3cccc(OC)c3OC)n2)cc1OC` here?
A: 2.51 µM (active)

Q: With `CC(C)CC1(C(=O)NCc2ccccn2)C=CCN1C(=O)c1ccccc1` (stereo unspecified) as the molecule, how does the Potency read?
A: inactive

Q: Which Potency does the source give for `O=C(NCc1ccco1)c1nc(-c2ccccc2)n(-c2ccccc2)n1` here?
A: inactive

Q: Which Potency does the source give for `CC(=O)Nc1ccc(S(=O)(=O)N2CCSCC2)cc1` here?
A: inactive

Q: With `CC(=O)N1CC2(C)CN(C(C)=O)CC(C)(C1)C2=O` as the molecule, how does the Potency read?
A: inactive

Q: With `CCCOc1ccccc1C1CC(=O)Nc2cc3c(cc21)OCO3` (stereo unspecified) as the molecule, how does the Potency read?
A: 10 µM (active)

Q: Which Potency does the source give for `CCOC(=O)C1CCc2nc3ccccc3c(=O)n21` (stereo unspecified) here?
A: inactive

Q: Which Potency does the source give for `COc1ccccc1CCn1c(=O)c(-c2cn(C)c3ccccc23)nc2cncnc21` here?
A: 0.398 µM (active)

Q: For `CCn1c(SCC(=O)Nc2cc(C)ccc2C)nnc1-c1cnccn1`, which Potency is on record?
A: 3.16 µM (active)

Q: Which Potency does the source give for `COc1ccc(OC)c2[nH]c(=O)c(CCNC(=O)C(C)(C)C)cc12` here?
A: inactive

Q: With `Cn1c(=O)c2c(nc(SCC(=O)Nc3ccccc3N3CCCCC3)n2C)n(C)c1=O` as the molecule, how does the Potency read?
A: inactive

Q: For `CC(=O)Nc1cccc(Oc2cc(C#N)c(C#N)cc2N2CCOCC2)c1`, which Potency is on record?
A: 5.01 µM (active)

Q: Which Potency does the source give for `COc1c(C)cccc1C(=O)Nc1cc(Cl)ccc1N1CCOCC1` here?
A: inactive

Q: With `CC(=O)CC(C)C` as the molecule, how does the Potency read?
A: inactive

Q: Which Potency does the source give for `COC(=O)c1sc(NC(=O)c2csc3c2CCCC3)nc1C` here?
A: inactive

Q: Which Potency does the source give for `N#Cc1cc2[nH]c(=O)c(=O)[nH]c2cc1[N+](=O)[O-]` here?
A: inactive

Q: For `O=C(OCc1nnc(-c2ccccc2)o1)c1ccc2c(c1)C(=O)N(CCc1ccccc1)C2=O`, which Potency is on record?
A: inactive

Q: Which Potency does the source give for `COc1cccc(Cn2c(=O)c(C)nc3cnc(Oc4ccccc4)nc32)c1` here?
A: 10 µM (active)

Q: With `O=C(Nc1ccc(-c2nnc(-c3ccccc3)o2)cc1)c1ccc(Br)o1` as the molecule, how does the Potency read?
A: inactive

Q: Which Potency does the source give for `CCN(CC)S(=O)(=O)N1CCC(C(=O)NC(C)CCc2ccccc2)CC1` (stereo unspecified) here?
A: inactive

Q: With `CCCc1nc(SCC(=O)Nc2ccccc2OC)c2c(=O)n(C)c(=O)n(C)c2n1` as the molecule, how does the Potency read?
A: 2.51 µM (active)

Q: With `CCOC(=O)c1cc2ccccc2nc1C` as the molecule, how does the Potency read?
A: inactive

Q: For `Cn1nc(-c2ccc(N3CCOCC3)c(NC(=O)c3ccccc3)c2)c2ccccc2c1=O`, which Potency is on record?
A: 7.94 µM (active)

Q: For `NS(=O)(=O)c1ccc(NS(=O)(=O)/C=C/c2ccccc2)cc1`, which Potency is on record?
A: inactive

Q: For `Oc1ccc2nc(Cc3ccccc3)[nH]c2c1`, which Potency is on record?
A: inactive

Q: Which Potency does the source give for `CCCCC/C=C/C=C/C=O` here?
A: inactive
